Data as given in PubChem BioAssay AID623891 (Vanderbilt Specialized Chemistry Center, 2012).
Active and inactive are the calls of the source.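 The calls were made as follows: active = fold shift of 2 or more as potentiator, or 0.5 or less as blocker, so actives lie on both sides; inactive = fold shift between 0.5 and 2.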

Target: Metabotropic glutamate receptor 6 (Homo sapiens) (UniProt O15303)
Assay: mGlu6 glutamate response modulation check – cell-based, human, thallium flux, selectivity assay for mGlu4 lead optimization, profiling panel (AID 623891)
Conditions: mGlu6 cells, glutamate CRC fold shift, at 10 µM

Metabotropic glutamate receptor 6 (Homo sapiens), sequence (O15303 whole entry, looked up): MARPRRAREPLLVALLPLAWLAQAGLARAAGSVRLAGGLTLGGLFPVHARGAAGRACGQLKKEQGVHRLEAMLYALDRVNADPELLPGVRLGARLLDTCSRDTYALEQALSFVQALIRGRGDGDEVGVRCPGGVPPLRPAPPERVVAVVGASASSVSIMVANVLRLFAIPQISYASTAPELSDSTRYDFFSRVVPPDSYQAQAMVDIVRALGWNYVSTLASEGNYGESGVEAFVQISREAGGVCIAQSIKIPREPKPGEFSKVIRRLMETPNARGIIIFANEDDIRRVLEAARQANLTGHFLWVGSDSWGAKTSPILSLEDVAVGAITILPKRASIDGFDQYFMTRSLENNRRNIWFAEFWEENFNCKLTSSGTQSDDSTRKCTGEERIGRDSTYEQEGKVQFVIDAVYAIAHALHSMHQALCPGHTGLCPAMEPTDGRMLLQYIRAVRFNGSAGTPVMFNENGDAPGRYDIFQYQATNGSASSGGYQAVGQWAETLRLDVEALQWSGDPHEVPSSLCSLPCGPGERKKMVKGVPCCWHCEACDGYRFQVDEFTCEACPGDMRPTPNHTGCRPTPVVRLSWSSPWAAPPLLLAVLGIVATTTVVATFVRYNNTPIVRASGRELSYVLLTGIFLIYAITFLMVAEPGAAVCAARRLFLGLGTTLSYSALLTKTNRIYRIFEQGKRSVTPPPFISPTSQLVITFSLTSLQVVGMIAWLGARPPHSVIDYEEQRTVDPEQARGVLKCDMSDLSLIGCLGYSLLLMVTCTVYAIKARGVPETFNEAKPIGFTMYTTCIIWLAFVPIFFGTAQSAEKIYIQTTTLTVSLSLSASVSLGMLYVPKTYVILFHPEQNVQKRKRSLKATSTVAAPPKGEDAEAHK

O=C(Nc1cccc(Cl)c1)c1ccccn1
fold shift: 4.27 (active)
